# In PubChem BioAssay (NCI):
# The panel holds about 83,000 compounds, 20% with a hit somewhere; the sample as a whole holds those more often.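 The endpoint reported here, percent growth, reads 100 for growth as untreated, 0 for no net growth and -100 for all cells dead.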 A number with no mark means an inactive call. Calls of active or inactive are those of the source. How the source made its calls: active means growth percent below 10; inactive means the rest.
# Tested on: K-562 leukemia
# Experiment: NCI-60 one-dose screen, 48 h (100 = growth as untreated, 0 = no growth, -100 = all killed)
# Conditions: 10 µM unless noted
row,Compound,growth
1,C=CCC(=O)N[C@H](/C=C/C(=O)O)Cc1ccc(-c2cc(Cl)cc(Cl)c2)cc1,96.7%
2,CCN1CCN(c2cc(C)nc(N(CCCNc3ccnc4cc(Cl)ccc34)Cc3cccs3)n2)CC1,-14.2% (active)
3,COC(=O)CCCNc1c(-c2c(O)c(O)cc3c(O)c(-c4c(C)cc5c(-c6nc7ccccn7c6NCCCC(=O)OC)c(O)c(O)cc5c4O)c(C)cc23)nc2ccccn12,11%
4,Cn1ncc(Cl)c1-c1cc(C(=O)N[C@H](CN)Cc2ccc(F)c(F)c2)oc1Cl,-32.7% (active)
5,O=c1[nH]c(N2CCOCC2)nc2scc(-c3ccccc3)c12,101%
6,Cc1cc2c(-c3nc4ccccn4c3NC3CCCCC3)c(O)c(O)cc2c(O)c1-c1c(C)cc2c(-c3nc4ccccn4c3NC3CCCCC3)c(O)c(O)cc2c1O,10.2%
7,CC(C)C1CCC(C)C(C2(C#N)C(N)=NC(N)=C2C#N)C1=O (centres undefined),98.7%
8,Cc1cc(N2CCCC2)nc(N(CCCNc2ccnc3cc(Cl)ccc23)Cc2ccc3c(c2)OCO3)n1,-15.4% (active)
9,[2H]C1([2H])[C@H](C)O[C@H](C)C([2H])([2H])N1c1ccc(NC(=O)c2cccc(-c3ccc(OC(F)(F)F)cc3)c2C)cn1,38.2%
10,Cc1cc2c(-c3nc4ccccn4c3NC34CC5CC(CC(C5)C3)C4)c(O)c(O)cc2c(O)c1-c1c(C)cc2c(-c3nc4ccccn4c3NC34CC5CC(CC(C5)C3)C4)c(O)c(O)cc2c1O,7.38% (active)
11,CC[C@H](Nc1ncnc2nc[nH]c12)c1nc2cccc(F)c2c(=O)n1-c1ccccc1,83.6%
12,COC(=O)C1=C(C(=O)OC)C23C=C(C)C1C2=C(C)C1(CC1)[C@@](C)(O)C3=O (some centres undefined),81%
13,c1ccc2c(c1)CCN(NCCN1CCCC1)C2,92.2%
14,Cc1cc(N(CCNc2ccnc3cc(Cl)ccc23)Cc2cccs2)nc(Cl)n1,-50.9% (active)
15,COc1cc(-c2nc(C(=O)Nc3ccc(C)cc3)nn2-c2ccc(F)c(F)c2)cc(OC)c1OC,101%
16,O=C(Cn1c(=O)ccn(CCCCCCCCOc2ccc(Br)cc2)c1=O)Nc1ccc(Oc2ccc(Cl)cc2)cc1,40.5%
17,Cc1ccc(-c2cc3c(SCC(=O)Nc4cc(C(F)(F)F)ccc4Cl)nccn3n2)cc1,-10.4% (active)
18,CCCc1cc2cc(-n3nc(C)c4c3CC(C)(C)CC4=O)cc(NC3CCC(O)CC3)c2c(=O)[nH]1 (centres undefined),10%
19,COc1ccc(C(=O)c2cc(OC)c(OC)c(OC)c2)cc1/C=C/C(=O)c1ccc(F)cc1,9.61% (active)
20,CC(C)=CCc1cc2c(cc1O)C1=C(C(=O)C3=C(C1=O)S(=O)(=O)CCN3)C(C=C(C)C)O2 (centres undefined),0.919% (active)

row,Compound,growth
1,CN1CCN(c2nc(NCCNc3ccnc4cc(Cl)ccc34)c3ccccc3n2)CC1,-14.1% (active)
2,COc1ccc(CCCc2c3[n+](cc4c(OC)c(OC)ccc24)CCc2cc4c(cc2-3)OCO4)cc1,57.8%
3,N#Cc1cc2[nH]c3ccc(OC(F)(F)F)cc3c2oc1=O,28.8%
4,CCN1CCN(CCCN(C[C@H]2Cc3ccccc3CN2)[C@H]2CCCc3cccnc32)CC1,63.5%
5,Clc1ccc2c(NCCCNCc3ccc4c(c3)OCO4)ccnc2c1,-10.9% (active)
6,Cc1cc(N2CCOCC2)nc(N(CCNc2ccnc3cc(Cl)ccc23)Cc2cccs2)n1,2.63% (active)
7,CCN1CCN(c2cc(C)nc(N(CCCNc3ccnc4cc(Cl)ccc34)Cc3ccc4c(c3)OCO4)n2)CC1,-30.4% (active)
8,COc1cc(-c2cc(-c3ccc(Nc4ccnc5cc(Cl)ccc45)cc3)nc(N3CCOCC3)n2)cc(OC)c1OC,7.37% (active)
9,COC(=O)C1CCc2sc3ncnc(Nc4cn[nH]c4C(=O)Nc4ccc(CN5CCN(C)CC5)cc4)c3c21 (centres undefined),-24% (active)
10,CO/C=C/C(=O)c1cc2cnc3c(=N)cc(NC(=O)C(C)C)c([nH]1)c23,3.9% (active)
11,CCN1CCN(c2nc(C)cc(N(CCNc3ccnc4cc(Cl)ccc34)Cc3ccc4c(c3)OCO4)n2)CC1,-54.9% (active)
12,N#CC(C#N)=NO,108%
13,C=CC(=O)N(C)[C@H]1C[C@H]2OC(C)(C1OC)n1c3ccccc3c3c4c(c5c6ccccc6n2c5c31)C(=O)NC4 (some centres undefined),4.26% (active)
14,Cc1ccc(NC(=O)NC(=O)CSc2nc3ccccc3nc2C)cc1,44.8%
15,C=CCn1c(=O)c2cnc(Nc3ccc(N4CCN(C)CC4)cc3)nc2n1-c1cccc(C(C)(C)O)n1,1.55% (active)
16,Clc1ccc2c(NCCNc3nc(N4CCCC4)nc4ccccc34)ccnc2c1,-24.9% (active)
17,Clc1ccc(/C=C/c2cc(N3CCOCC3)c3cc(Cl)c(Cl)cc3n2)cc1,86.3%
18,Nc1ncnc2c1ccn2-c1cccc(NC(=O)c2ccc(N3CCOCC3)c(C(F)(F)F)c2)c1,21%
19,CC12O[C@H](C[C@@H](OC(=O)CCC(=O)O)[C@H]1O)n1c3ccccc3c3c4c(c5c6ccccc6n2c5c31)C(=O)NC4=O,44.5%
